# Compound activity: PubChem BioAssay, National Center for Advancing Translational Sciences (NCATS)
# HTT-AS act – activators of huntingtin-antisense promoter activity. HEK293 HTT-AS promoter firefly luciferase reporter, 24 h; response scale: percent change from vehicle, -100% = no light. Potency, µM (titrated, usually from 57.5 µM), for the others: top-dose activity change, positive = activation, hits mostly activators. 48,000 compounds, 0.24% hits. AID 1508624; further: potency means the concentration at half of the fitted maximal effect; nearly all actives have a fitted effect of over 55% in size
#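 HEK293 luciferase promoter-reporter cells (2,500/well) plated 24 h, then compounds added at up to 57.5 uM final for 24 h at 37 °C. Firefly luminescence by Dual-Glo, normalized to vehicle (0%) and zero RLU (-100%).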
# NTMT1 inh – NTMT1 methyltransferase inhibition | Q9BV86 | NTMT1 MTase-Glo SAH luminescence, purified enzyme | Potency, µM (doses to about 114 µM), inactives show at the highest dose activity change, negative = inhibition, most hits filed as inhibitors | 59,000 compounds, 2.5% hits;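 further: potency means the concentration at half of the fitted maximal effect; plate controls were DMSO vehicle for no effect and no enzyme for full effect; nearly all actives have a fitted effect of over 65% in size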
# Target sequence (Q9BV86 whole entry, looked up): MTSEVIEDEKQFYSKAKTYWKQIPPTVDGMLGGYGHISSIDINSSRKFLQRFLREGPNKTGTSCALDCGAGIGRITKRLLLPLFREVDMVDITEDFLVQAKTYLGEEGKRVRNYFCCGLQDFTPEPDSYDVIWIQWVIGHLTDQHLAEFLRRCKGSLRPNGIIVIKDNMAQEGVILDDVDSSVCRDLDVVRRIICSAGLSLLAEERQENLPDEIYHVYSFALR
# DRV1 agonist – activates human resolvin D1 receptor GPR32; O75388; CHO-K1 GPR32 beta-arrestin PathHunter luminescence, 90 min; zero percent set by DMSO-only wells; activation, % at 76.9 µM; 48,000 compounds, 2.5% hits; AID 1346428;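 active means activation of at least 60% and not above a set upper limit, about 1 call in 100 departs from these limits; inconclusive means activation of 40% to 60%, or above that upper limit; inactive means activation under 40%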; further: 0% is about no effect
# Target sequence (O75388 whole entry, looked up): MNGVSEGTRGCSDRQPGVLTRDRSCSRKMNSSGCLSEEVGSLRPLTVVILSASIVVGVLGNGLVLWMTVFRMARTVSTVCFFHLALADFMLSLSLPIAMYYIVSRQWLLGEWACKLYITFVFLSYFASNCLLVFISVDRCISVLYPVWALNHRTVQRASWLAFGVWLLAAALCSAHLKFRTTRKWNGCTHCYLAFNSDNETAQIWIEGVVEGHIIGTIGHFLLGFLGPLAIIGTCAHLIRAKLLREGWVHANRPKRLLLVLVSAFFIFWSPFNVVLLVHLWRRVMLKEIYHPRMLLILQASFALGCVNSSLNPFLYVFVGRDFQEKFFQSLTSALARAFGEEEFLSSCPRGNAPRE
#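 Step 1: seed CHO-K1 GPR32 beta-arrestin cells, 2,500/well, overnight at 37 °C. Step 2: add compounds, 90 min at 37 °C. Step 3: detection reagent, 1 h ambient, then luminescence.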
# HTT promoter inh – inhibits huntingtin promoter activity. HEK293 HTT promoter firefly luciferase reporter, 24 h. Potency, µM (series often up to 57.5 µM), inactives show top-dose activity change, negative = inhibition, actives largely listed as inhibitors. 48,000 compounds, 0.93% hits. AID 1508623; further: potency means the concentration at half of the fitted maximal effect; nearly all actives have a fitted effect of over 50% in size
#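 HEK293 cells carrying firefly luciferase reporters were seeded at 2,500 per well in Opti-MEM and cultured for 24 h. They were then treated with compounds at up to 57.5 uM final for 24 h at 37 degrees C before Dual-Glo luminescence readout.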
# * marks the source's active call; other numbers are inactive results; u = inconclusive; x = no result given; ! = not active in a repeat; [ ] = remark or other dose. Only some compounds are listed: those with a hit (about 4.6% of all), similar ones and a draw of the others. Unless noted, the call rests on the fitted dose curve; in most records, active means well fitted curve in the direction sought with a large enough effect; inconclusive means small, poorly fitted or top-dose-only effect, or another doubt; inactive means no such curve, though single readings can be large; an effect the other way counts as inactive or inconclusive.
SMILES,HTT-AS act,NTMT1 inh,DRV1 agonist,HTT promoter inh
O=C(Nc1ccc(-c2nc3ccccc3[nH]2)cc1)c1ccc2ncsc2c1,x,-9%[57.5 µM],x,x
COc1cc2c(cc1NC(=O)C(C)Oc1ccccc1)oc1ccccc12 (stereo not given),4µM*,2%,-10,32%
CC1CCN(S(=O)(=O)c2cc(C(=O)NCc3ccc(N(C)C)cc3)n(C)c2)CC1,-30%,89µM*,12,-26%
CC1(C)CC[C@]2(C(=O)O)[C@H](O)C[C@]3(C)C(=CCC4[C@@]5(C)CC[C@H](O[C@@H]6OC[C@@H](O)[C@H](O)[C@H]6O)[C@@](C)(C(=O)O)C5CC[C@]43C)[C@@H]2C1 (stereo not given in full),x,7%[12.6 µM],x,x
Cc1ccccc1C(=O)N1CCc2cc(-c3nc(NC(=O)Cc4ccccc4)sc3C)ccc21,x,23%,x,x
Cc1cc(C)c2c(=O)cc(CSc3n[nH]c(C)n3)[nH]c2c1,-8%,6%,7,6%
COc1ccccc1-c1cc2nc(C)c(CCC(=O)NCc3cccc(Cl)c3)c(C)n2n1,-80%,89µM*,1,13µM*
COc1ccc(C(=O)O)cc1Nc1nc2ccc(C)cc2n2cnnc12,-14%,71µM*,-10,-10%
CC/C(=C(/c1ccc(O)cc1)c1ccc(OCCNC)cc1)c1ccccc1,x,11µM*,x,x
Clc1ccccc1-c1ccc2ncnc(NCc3ccc4c(c3)OCO4)c2c1,x,3%,x,x
Cc1ccc(NS(=O)(=O)c2ccc3[nH]c4c(c3c2)CCCCCC4)cc1C,-33%,2%,-2,u
Cc1cc(NS(=O)(=O)Cc2ccc(NC(=O)Cc3ccc(Cl)c(Cl)c3)cc2)no1,x,-1%,x,x
COc1cc(OC)cc(C(=O)Nc2ccc(-c3nc4ccccc4s3)c(C)c2)c1,25%,-1%,11,36%
CC(C)(C)c1ccc(O)c(O)c1,-39%[116 µM],4.5µM*,u,u
CC1CCN(S(=O)(=O)c2ccc3c(c2)oc(=O)n3CC(=O)NC(C)c2ccccc2)CC1 (stereo not given),-34%,4%,31,14µM*
CC1=C(/C=C/C(C)=C/C=C/C(C)=C/C(=O)O)C(C)(C)CCC1,-7%,79µM*!,-7,-2%
CCOC(=O)c1cnc2ccc(C)cc2c1Nc1ccc(N(CC)CC)cc1,-81%,u,43,25µM*
COc1ccc(C2COc3cc(O)ccc3C2)c(O)c1OC (stereo not given),x,-2%[57.5 µM],x,x
CCc1ccc(NC(=O)c2sc3nc(C)c(Cl)c(C)c3c2N)cc1,2.5µM*,-9%,8,70%
COc1ccc2oc(=O)c(-c3nc4ccc(C)cc4[nH]3)cc2c1,8%,22%,4,22%
Cc1ccc(NS(=O)(=O)c2ccc3[nH]c4c(c3c2)CCCCCC4)cc1,-26%,u,102*,u
COCCn1c(-c2ccccc2)c(C)n2c3c(=O)n(C)c(=O)n(C)c3nc12,-22%,u,2,-18%
O=c1c2ccccc2nc2sc(Nc3ccc(Sc4ccccc4)cc3)nn12,x,0%,x,x
COc1cc(OC)cc(-c2nc(-c3cccc(C)c3)no2)c1,11µM*,-13%,8,61%
COc1ccc(-c2noc(N3CCC(C(=O)Nc4cccc(C)c4C)CC3)n2)cc1,-59%,1%,-14,2.8µM*
SMILES,HTT-AS act,NTMT1 inh,DRV1 agonist,HTT promoter inh
COc1cc(O)c(C(CC(=O)N2CCCCCC2)c2ccc3c(c2)OCO3)c(OC)c1 (stereo not given),x,17%[228 µM],x,x
O=C(O)c1cc(Br)c(O)c2ncccc12,x,-8%,x,x
O=C(O)CNC(=O)c1nc(Cl)c2ccccc2c1O,x,10%,x,x
O=C(O)c1cccc(-n2cccc2/C=C2/C(=O)N(Cc3ccc(F)cc3)C(=O)N2Cc2ccc(F)cc2)c1,x,79µM*,x,x
CC1(C)C=Cc2c(ccc3c2[N+]([O-])=C2C3(O)CC34NC(=O)C5(CCCN5C3=O)CC4C2(C)C)O1 (stereo not given),x,17%[29.8 µM],x,x
Cc1ccc(-c2cc(C(=O)Nc3ccc(-n4cncn4)cc3)c3ccccc3n2)cc1C,x,-1%,x,x
Cc1cc(O[C@@H](CCC(F)(F)F)c2ccc(C(=O)NCCC(=O)O)cc2)cc(C)c1-c1ccc(C(C)(C)C)cc1,x,32µM*,x,x
CCOc1ccc(-c2cc(C(=O)N3CCN(c4ccc(C)cc4)C(C)C3)c3ccccc3n2)cc1 (stereo not given),1.8µM*,6%,-23,9%
CS(=O)(=O)Nc1ccc(-c2nc3ccccc3s2)cc1,u,-12%,100*,0%
CCOC(=O)c1c(C)n(-c2ccccc2)c2ccc(OC(=O)c3cccc(Cl)c3)cc12,-4%,18%,-11,2%
CC[C@@H](C)Nc1cc(C(=O)NC2CC3CCC(C2)N3c2ccc(C(=O)C3CC3)cn2)c(C)cc1C(N)=O (stereo not given in full),x,-1%[57.5 µM],x,x
NC(=O)c1nc(Nc2ccccc2)sc1NC(=O)c1c(F)cccc1F,u,-6%,-2,14%
Cc1noc(/C=C/c2ccco2)c1S(=O)(=O)N1CCC(C(=O)Nc2ccc(F)c(Cl)c2)CC1,-45%,6%,-15,32µM*
CN(C)CCNC(=O)COc1c2cccc1Cc1cccc(c1OCC(=O)NCCN(C)C)Cc1cccc(c1OCC(=O)NCCN(C)C)Cc1cccc(c1OCC(=O)NCCN(C)C)C2,x,-14%[29.8 µM],x,x
COc1ccc(-c2nc3ccccc3s2)cc1NC(=O)c1cccc([N+](=O)[O-])c1C,2µM*,u,-13,71%
CCc1ccc(CNC(=O)COc2cc(=O)n(CC)c3ccccc23)cc1,-29%,-2%,117*,-39%[11.5 µM]
CC(=O)c1ccc(N2CCN(c3ncnc4onc(C)c34)CC2)cc1,-58%,u,4,4.5µM*
Cc1noc2ncnc(N3CCN(c4ccccc4F)CC3)c12,-26%,-7%,21,u
CN(C)CCOc1ccc(-c2nc(-c3ccc4c(c3)CC/C4=N\O)c(-c3ccncc3)[nH]2)cc1,x,28µM*,x,x
Cc1nc2cc(-c3ccccc3)nn2c(C)c1CCC(=O)NCCc1ccccc1,-74%,8%,37,7.1µM*
CCOc1ccc(CCNc2ncnc3onc(-c4ccc(Cl)cc4)c23)cc1,-68%,-2%,-3,14µM*
CCc1ccccc1N(C)S(=O)(=O)c1ccc2[nH]cc(C(=O)NCCOC)c(=O)c2c1,-23%,7%,-7,u
COc1cccc(NS(=O)(=O)c2ccc3c(c2)N(C)C(=O)CC(=O)N3C)c1,9%,11%,2,-7%
